According to PubChem BioAssay (Tox21):
Values joined by “and” are separate entries in the source; they are usually repeats but may differ in a detail not shown here. Equal values may be shown once. Inconclusive results are not listed. Where a structure was tested more than once in an assay, its records may differ in their call. Active and inactive are the calls of the source. Unless noted, calls follow the shape of the full dose curve.

Key:
[1] = Nuclear factor erythroid 2-related factor 2/antioxidant responsive element (Nrf2/ARE) small molecule agonists: qHTS cell viability counter screen in human keratinocytes (AID 1919968; active = well fitted curve in the direction sought with a large enough effect in the repeat runs; an effect the other way counts as inactive or inconclusive; also: nearly all actives have a fitted effect of over 55% in size; also: potency is read from the fitted curve at half-maximal effect)
In short: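 Cytotoxicity was multiplexed with the Nrf2/ARE luciferase assay in the same wells. Stably transfected HaCaT keratinocytes were treated with test compounds for 23 h at 37 C. Cell viability was then measured by CellTiter-Fluor fluorescence.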

[2] = Nuclear factor erythroid 2-related factor 2/antioxidant responsive element (Nrf2/ARE) small molecule agonists: luciferase reporter gene qHTS assay in human keratinocytes (AID 1919969); also: nearly all actives have a fitted effect of over 35% in size; also: potency is read from the fitted curve at half-maximal effect
[3] = molecular target: Gonadotropin-releasing hormone receptor (Homo sapiens) (UniProt P30968); assay: Human gonadotropin-releasing hormone receptor (GnRHR) small molecule agonists, calcium flux assay in GnRHR-HEK293 cells (AID 1920063); also: nearly all actives have a fitted effect of over 35% in size; also: potency is read from the fitted curve at half-maximal effect
Gonadotropin-releasing hormone receptor (Homo sapiens), sequence (P30968 whole entry, looked up): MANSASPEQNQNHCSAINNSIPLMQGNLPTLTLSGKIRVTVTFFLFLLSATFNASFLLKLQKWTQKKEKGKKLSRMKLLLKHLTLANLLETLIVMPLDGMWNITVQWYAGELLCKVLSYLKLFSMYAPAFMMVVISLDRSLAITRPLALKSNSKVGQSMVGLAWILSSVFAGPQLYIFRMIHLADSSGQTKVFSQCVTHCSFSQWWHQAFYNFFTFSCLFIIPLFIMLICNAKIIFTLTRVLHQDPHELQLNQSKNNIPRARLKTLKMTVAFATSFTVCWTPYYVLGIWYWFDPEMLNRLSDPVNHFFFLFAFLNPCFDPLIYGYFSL
In short: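 Agonist activity was measured as intracellular calcium flux in HEK293 cells engineered to stably express human GnRHR. After dye loading for 1 hour at 37 C, compounds in DMSO were added and fluorescence was followed for 3 minutes.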

[4] = molecular target: KiSS-1 receptor (Homo sapiens) (UniProt Q969F8); assay: Human kisspeptin (KISS1R) small molecule agonists, calcium flux assay in KISS1R-HEK293 cells (AID 1920064; active = well fitted curve in the direction sought with a large enough effect in the repeat runs; an effect the other way counts as inactive or inconclusive)
KiSS-1 receptor (Homo sapiens), sequence (Q969F8 whole entry, looked up): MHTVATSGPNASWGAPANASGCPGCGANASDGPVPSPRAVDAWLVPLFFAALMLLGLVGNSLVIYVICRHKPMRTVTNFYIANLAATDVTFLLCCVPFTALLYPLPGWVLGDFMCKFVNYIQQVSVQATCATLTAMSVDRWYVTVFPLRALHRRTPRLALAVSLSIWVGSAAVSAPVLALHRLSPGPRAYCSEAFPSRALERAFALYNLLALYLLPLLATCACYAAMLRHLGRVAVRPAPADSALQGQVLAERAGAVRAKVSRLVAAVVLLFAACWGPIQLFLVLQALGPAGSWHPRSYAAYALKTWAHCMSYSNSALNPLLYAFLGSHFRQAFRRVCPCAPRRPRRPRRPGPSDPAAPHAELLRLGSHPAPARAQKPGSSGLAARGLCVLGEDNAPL
In short: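 Agonist activity is monitored as intracellular calcium rise in engineered HEK293 cells carrying human KISS1R. Cells are dye-loaded for 1 h at 37 C before compound addition, and fluorescence is recorded for 3 min.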

[5] = p53 small molecule agonists, cell-based qHTS assay with human liver microsomes (AID 1963577)
In short: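 Compounds act here after metabolic activation: human liver microsomes and NADPH, both at 0.5 mg/mL final, were co-added to p53RE-bla cells. Incubation ran 16 h at 37 C, followed by LiveBLAzer detection.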

[6] = p53 small molecule agonists, cell-based qHTS assay with human liver microsomes: qHTS cell viability counter screen (AID 1963579); also: nearly all actives have a fitted effect of over 45% in size; also: potency is read from the fitted curve at half-maximal effect
In short: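 Cells carrying the p53 response-element beta-lactamase reporter are treated for 16 h at 37 C with test compounds in the presence of human liver microsomes and NADPH (both 0.5 mg/mL final); ATP-based CellTiter-Glo luminescence then reports viability.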

[7] = p53 small molecule agonists, cell-based qHTS assay with rat liver microsomes: qHTS cell viability counter screen (AID 1963580); also: nearly all actives have a fitted effect of over 45% in size; also: potency is read from the fitted curve at half-maximal effect
In short: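 Luminescent ATP readout (CellTiter-Glo, 30 min at room temperature) reports viability of p53RE-bla HCT-116 cells after 16 h at 37 C with test compounds under metabolic activation by rat liver microsomes and NADPH at 0.5 mg/mL final each.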

[8] = p53 small molecule agonists, cell-based qHTS assay: qHTS cell viability counter screen (AID 1963581); also: nearly all actives have a fitted effect of over 45% in size; also: potency is read from the fitted curve at half-maximal effect
In short: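 Viability was counter-screened in parallel with the p53 agonist reporter by measuring intracellular ATP luminescence in the same HCT-116 p53RE-bla wells after 16 h compound treatment at 37 C.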

[9] = p53 small molecule agonists, cell-based qHTS assay (AID 1963582; active = well fitted activation curve with a large enough effect in the signal ratio in the repeat runs, not every such curve was filed as active; the % refers to the signal ratio)
In short: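 Cells carrying a p53-responsive bla reporter are treated with test compounds for 16 h at 37 C; beta-lactamase activity is then detected with LiveBLAzer B/G FRET substrate after 2 h at room temperature.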

[10] = molecular target: 5-hydroxytryptamine receptor 2A (Homo sapiens) (UniProt P28223); assay: 5-hydroxytryptamine receptor 2A (HTR2A) small molecule antagonists, cell-based qHTS assay (AID 1963586); also: nearly all actives have a fitted effect of over 45% in size
5-hydroxytryptamine receptor 2A (Homo sapiens), sequence (P28223 whole entry, looked up): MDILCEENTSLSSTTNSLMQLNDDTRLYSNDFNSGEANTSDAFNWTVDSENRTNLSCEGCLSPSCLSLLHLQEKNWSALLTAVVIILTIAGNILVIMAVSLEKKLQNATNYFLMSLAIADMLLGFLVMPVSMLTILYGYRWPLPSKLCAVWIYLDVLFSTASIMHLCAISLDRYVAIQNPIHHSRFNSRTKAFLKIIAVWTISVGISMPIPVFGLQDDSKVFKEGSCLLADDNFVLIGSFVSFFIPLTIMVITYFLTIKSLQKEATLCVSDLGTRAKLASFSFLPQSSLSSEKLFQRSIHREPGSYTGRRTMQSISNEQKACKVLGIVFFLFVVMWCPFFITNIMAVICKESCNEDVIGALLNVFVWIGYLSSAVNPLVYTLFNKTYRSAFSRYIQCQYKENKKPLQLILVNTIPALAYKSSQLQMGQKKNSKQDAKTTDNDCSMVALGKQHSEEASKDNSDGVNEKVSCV
In short: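 CHO cells stably expressing human HTR2A were plated for 18 h at 37 C, then loaded with calcium dye for 1 h. Compounds were preincubated 5 min at room temperature before DOI (4 nM solution) was added. Kinetic fluorescence was read for 3 min.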

[11] = molecular target: 5-hydroxytryptamine receptor 2A (Homo sapiens) (UniProt P28223); assay: 5-hydroxytryptamine receptor 2A (HTR2A) small molecule agonists, cell-based qHTS assay (AID 1963587); also: nearly all actives have a fitted effect of over 30% in size; also: potency is read from the fitted curve at half-maximal effect
In short: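 HTR2A-CHO cells, plated 18 h at 37 C/5% CO2, dye-loaded 1 h at 37 C; compounds in DMSO added by pin tool (agonist mode). Intracellular calcium flux read as kinetic fluorescence on FDSS over 2 min at 1 s intervals.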

[12] = molecular target: Muscarinic acetylcholine receptor M1 (Homo sapiens) (UniProt P11229); assay: Cholinergic receptor muscarinic 1 (CHRM1) small molecule antagonists, cell-based qHTS assay (AID 1963588); also: nearly all actives have a fitted effect of over 40% in size; also: potency is read from the fitted curve at half-maximal effect
Muscarinic acetylcholine receptor M1 (Homo sapiens), sequence (P11229 whole entry, looked up): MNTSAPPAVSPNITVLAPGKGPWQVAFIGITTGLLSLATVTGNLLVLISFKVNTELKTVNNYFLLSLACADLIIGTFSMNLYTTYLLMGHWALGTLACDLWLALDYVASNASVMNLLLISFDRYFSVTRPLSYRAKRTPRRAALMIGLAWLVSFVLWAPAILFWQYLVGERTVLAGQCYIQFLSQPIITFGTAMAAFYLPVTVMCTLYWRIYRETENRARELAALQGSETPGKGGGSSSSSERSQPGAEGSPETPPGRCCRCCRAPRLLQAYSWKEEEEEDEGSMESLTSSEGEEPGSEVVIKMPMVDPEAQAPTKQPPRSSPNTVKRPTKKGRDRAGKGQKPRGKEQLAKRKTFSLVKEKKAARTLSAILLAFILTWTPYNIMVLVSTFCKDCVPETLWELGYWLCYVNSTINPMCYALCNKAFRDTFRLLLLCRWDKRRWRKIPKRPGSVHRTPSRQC
In short: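 Compounds were tested at 15 concentrations in three independent runs. Dye-loaded CHRM1-CHO cells were exposed 5 min at room temperature before stimulation by acetylcholine added at 50nM. Intracellular calcium was read kinetically on FDSS for 3 min.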

[13] = molecular target: Muscarinic acetylcholine receptor M1 (Homo sapiens) (UniProt P11229); assay: Cholinergic receptor muscarinic 1 (CHRM1) small molecule agonists, cell-based qHTS assay (AID 1963589); also: nearly all actives have a fitted effect of over 35% in size
In short: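 Cells were plated and incubated 18 h at 37 C/5% CO2, loaded with calcium dye for 1 h at 37 C, then treated with compounds in DMSO. Fluorescence was recorded kinetically at 1 sec intervals.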

[14] = cAMP Responsive Elements (CRE) small molecule agonists, cell-based qHTS assay (AID 1963590)
In short: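 Cells carrying a CRE-driven beta-lactamase reporter (HEK 293T) are seeded, incubated overnight (18 h), and treated with test compounds for 3 h at 37 C; reporter activity is then detected with a FRET substrate after 2 h at room temperature.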

[15] = cAMP Responsive Elements (CRE) small molecule antagonists, cell-based qHTS assay (AID 1963591; active = well fitted inhibition curve with a large enough effect in the signal ratio in the repeat runs, not every such curve was filed as active; the % refers to the signal ratio)
In short: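 Cells (CRE-bla HEK 293T, DMEM with 10% dialyzed FBS and 25 mM HEPES) are seeded and incubated 18 h. Compounds are added with NKH477 agonist at 0.25 uM final for 3 h, then FRET substrate for 2 h.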

[16] = molecular target: Beta-2 adrenergic receptor (Homo sapiens) (UniProt P07550); assay: Adrenergic beta2 receptor (ADRB2) small molecule antagonists, cell-based qHTS assay (AID 1963592); also: series mostly up to about 92 µM; nearly all actives have a fitted effect of over 50% in size
Beta-2 adrenergic receptor (Homo sapiens), sequence (P07550 whole entry, looked up): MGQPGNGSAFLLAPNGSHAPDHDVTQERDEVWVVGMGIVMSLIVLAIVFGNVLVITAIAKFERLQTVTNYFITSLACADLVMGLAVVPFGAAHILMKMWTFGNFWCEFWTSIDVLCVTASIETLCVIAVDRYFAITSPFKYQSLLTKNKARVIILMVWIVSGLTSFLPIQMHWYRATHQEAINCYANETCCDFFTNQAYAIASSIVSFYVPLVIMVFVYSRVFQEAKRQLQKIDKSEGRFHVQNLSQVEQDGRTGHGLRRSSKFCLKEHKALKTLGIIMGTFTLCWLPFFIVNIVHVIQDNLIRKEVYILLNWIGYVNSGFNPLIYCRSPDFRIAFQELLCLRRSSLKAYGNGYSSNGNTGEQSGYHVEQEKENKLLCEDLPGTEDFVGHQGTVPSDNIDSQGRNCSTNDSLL
In short: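 Assay format: CHO-ADRB2 cells, 18-20hr seeding at 37C/5% CO2, then compound plus 1nM isoproterenol agonist mix for 0.5hr RT. Homogeneous time-resolved fluorescence cAMP detection after 1hr, expressed as 665/615 nm ratio.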

[17] = molecular target: D(2) dopamine receptor (Homo sapiens) (UniProt P14416); assay: Dopamine D2 receptor (DRD2) small molecule agonists, cell-based qHTS assay (AID 1963594); also: nearly all actives have a fitted effect of over 35% in size
D(2) dopamine receptor (Homo sapiens), sequence (P14416 whole entry, looked up): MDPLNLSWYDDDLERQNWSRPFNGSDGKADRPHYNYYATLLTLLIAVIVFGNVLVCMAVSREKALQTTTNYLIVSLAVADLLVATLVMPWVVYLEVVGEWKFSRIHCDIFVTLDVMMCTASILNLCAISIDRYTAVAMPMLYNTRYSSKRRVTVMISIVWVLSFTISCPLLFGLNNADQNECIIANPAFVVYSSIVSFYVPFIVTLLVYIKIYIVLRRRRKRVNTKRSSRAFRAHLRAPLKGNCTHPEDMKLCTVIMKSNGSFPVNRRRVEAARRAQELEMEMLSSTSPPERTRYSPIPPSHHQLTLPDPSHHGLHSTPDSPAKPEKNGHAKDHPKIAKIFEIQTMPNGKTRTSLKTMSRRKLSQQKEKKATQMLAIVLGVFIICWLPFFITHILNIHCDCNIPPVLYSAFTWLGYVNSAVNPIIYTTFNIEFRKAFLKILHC
In short: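 HEK293 cells stably expressing DRD2 were cultured 24 h at 37 C, then given Ro20-1724 (0.1 mM final) and compounds for 10 min at room temperature. NKH477 (200nM) was then added for 30 min. cAMP was read by HTRF.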

[18] = molecular target: D(2) dopamine receptor (Homo sapiens) (UniProt P14416); assay: Dopamine D2 receptor (DRD2) small molecule antagonists, cell-based qHTS assay (AID 1963595; active = well fitted inhibition curve with a large enough effect in the signal ratio in the repeat runs, with a control signal flat; the % refers to the signal ratio)
In short: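 Cells were plated and grown for 24 h at 37 °C. Ro20-1724 (0.1 mM final) went in first, then compound for 10 min. NKH477 (200 nM) with quinpirole (12 nM) followed for 30 min at RT, then HTRF detection reagents for 1 h.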

[19] = molecular target: Beta-2 adrenergic receptor (Homo sapiens) (UniProt P07550); assay: Adrenergic beta2 receptor (ADRB2) small molecule agonists, cell-based qHTS assay (AID 1963593); also: potency is read from the fitted curve at half-maximal effect;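 as to activation: CHO cells stably overexpressing human ADRB2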
In short: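 CHO cells stably over-expressing ADRB2 were plated overnight at 37C, then dosed with compounds plus a stimulation mix containing 100uM IBMX and 25uM Ro-20-1724 for 0.5hr at room temperature. cAMP was measured by HTRF competition, 1hr.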

Measured: Potency

CCCCC#N
not listed: [19]
inactive: all other assays above

N#CSCSC#N
active: [1] 14 µM and 21.5 µM | [2] 15.2 µM | [3] 39.8 µM | [6] 26.3 µM | [7] 37.2 µM | [8] 46.8 µM | [11] 50.1 µM and 48.5 µM
inactive: [4] | [5] | [10] | [12] | [17]

CC(C)CC(C)(c1ccc(O)cc1)c1ccc(O)cc1
inactive and 36.3 µM (active): [6]
active: [1] 27.4 µM and 38.6 µM
not listed: [7] | [10] | [11] | [14] | [15] | [18] | [19]
inactive: all other assays above

CCOS(C)(=O)=O
not listed: [7] | [10] | [16] | [19]
inactive: all other assays above

Sc1ccccc1Cl
not listed: [7] | [11] | [15]
inactive: all other assays above

Cc1cccc(N)c1C
not listed: [11] | [18]
inactive: all other assays above

ClCOCCl
not listed: [19]
inactive: all other assays above

Nc1c(Oc2ccccc2)cc(O)c2c1C(=O)c1ccccc1C2=O
not listed: [19]
inactive: all other assays above

CCCCN(CC)c1c([N+](=O)[O-])cc(C(F)(F)F)cc1[N+](=O)[O-]
active: [2] 61.1 µM
not listed: [6] | [17]
inactive: all other assays above

O=S(=O)(Cl)Cl
not listed: [15] | [19]
inactive: all other assays above

Nc1ccc(N=Nc2ccc(-c3ccc(N=Nc4c(S(=O)(=O)O)cc5cc(S(=O)(=O)O)c(N=Nc6ccccc6)c(O)c5c4N)cc3)cc2)c(N)c1
not listed: [11] | [12] | [16] | [17] | [18] | [19]
inactive: all other assays above

Cc1cccc(C)c1NC(=O)CN1CCCC1=O
not listed: [15] | [19]
inactive: all other assays above

Cc1cc(Cl)ccc1OC(C)C(=O)O (centres undefined)
not listed: [6]
inactive: all other assays above

Cc1cc(Cl)ccc1OCCCC(=O)O
not listed: [9] | [14] | [15]
inactive: all other assays above

OCCCl
not listed: [6] | [8] | [12] | [17]
inactive: all other assays above

CCOC(=O)CP(=O)(OCC)OCC
not listed: [11] | [19]
inactive: all other assays above

c1ccc(CN2CCNCC2)cc1
not listed: [19]
inactive: all other assays above

CCCCCCCCCCCCBr
not listed: [10] | [17]
inactive: all other assays above

CC(=O)C(Cl)Cl
not listed: [10]
inactive: all other assays above

Nc1cccnc1
not listed: [14] | [15] | [19]
inactive: all other assays above

CCOc1nc(F)cc2nc(S(=O)(=O)Nc3c(Cl)cccc3Cl)nn12
not listed: [6] | [18] | [19]
inactive: all other assays above

C[N+](=O)[O-]
not listed: [8] | [19]
inactive: all other assays above

N#CCNCC#N
not listed: [11] | [14] | [16]
inactive: all other assays above

S=C=S
not listed: [12] | [19]
inactive: all other assays above

O=C1c2ccccc2C(=O)N1SC(Cl)(Cl)Cl
inactive: [4] | [5] | [6] | [8] | [12] | [16] | [17] | [18]
active: [1] 24 µM | [2] 15.1 µM and 7.7 µM | [3] 38.9 µM | [11] 54.2 µM and 43.6 µM | [19] 21.7 µM

[O]=[Cr](=[O])([OH])[O][Cr](=[O])(=[O])[OH]
active: [1] 30.9 µM and 61 µM | [6] 40.7 µM | [8] 18.4 µM
not listed: [7] | [9] | [15] | [19]
inactive: all other assays above

ClCCOCOCCCl
not listed: [14] | [19]
inactive: all other assays above

C=CCSSCC=C
not listed: [12] | [15]
inactive: all other assays above

CC(C)(C)OOC(=O)c1ccccc1
13.3 µM (active) and inactive: [12]
not listed: [6] | [10]
inactive: all other assays above

CNC(=O)NC(O)C(Cl)(Cl)Cl (centres undefined)
not listed: [7] | [18]
inactive: all other assays above

COCC(=O)N(c1c(C)cccc1C)C(C)C(=O)OC (centres undefined)
not listed: [14] | [19]
inactive: all other assays above
